In PubChem BioAssay (NCATS):
Inconclusive results are not listed. The source made the active and inactive calls. Unless noted, calls follow the shape of the dose curve; as a rule, active = well fitted curve in the direction sought with a large enough effect; inconclusive = small, poorly fitted or top-dose-only effect, or another doubt; inactive = no such curve, though single readings can be large; an effect the other way counts as inactive or inconclusive.

Experiments:
[1] = target: Glucocorticoid receptor (Homo sapiens) (UniProt P04150); experiment: qHTS assay for small molecule agonists of glucocorticoid receptor signaling (AID 588532; active = well fitted curve in the direction sought with a large enough effect in the signal ratio, with a control signal flat; the % refers to the signal ratio;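 also: 100% = dexamethasone at 0.1 µM and 0% = DMSO only wells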); details: HeLa MMTV-bla, beta-lactamase ratio, agonist, 18 h; stronger effect = higher value; percent of dexamethasone control, DMSO zero
In short: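 Cells were plated and rested 3-5 h at 37 C, compounds were added in titration and incubated 18 h, then CCF4 substrate was loaded for 2 h at RT before reading blue/green fluorescence. EC50 came from Hill-equation fitting.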

[2] = qHTS assay for small molecule antagonists of peroxisome proliferator-activated receptor delta signaling (AID 588535); details: HEK293T PPARd-UAS-bla, beta-lactamase FRET ratio, 18 h; 460 nm channel;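 also: cells co-treated with a PPAR-delta agonist as stimulator during compound exposure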
In short: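 Antagonist-mode beta-lactamase reporter (GeneBLAzer PPAR-delta-UAS-bla) in HEK293T cells, 2% charcoal/dextran FBS, 4000 cells/well. Compound titrations, 18 h at 37 C; CCF4 ratio read, IC50 and efficacy from Hill fits.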

[3] = target: Peroxisome proliferator-activated receptor gamma (Homo sapiens) (UniProt P37231); experiment: qHTS assay for small molecule agonists of peroxisome proliferator-activated receptor gamma signaling (AID 588536; active = well fitted curve in the direction sought with a large enough effect in the signal ratio, with a control signal flat, not every such curve was filed as active; the % refers to the signal ratio;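 also: 0% = DMSO basal wells and 100% = rosiglitazone at 2 µM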); details: HEK293 PPARg-UAS-bla, beta-lactamase ratio, 16 h, percent of rosiglitazone response, DMSO as zero; series mostly up to 76.7 µM
In short: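 Test agents, titrated, stimulated HEK293 UAS-bla cells overnight (16 h, 37 C). Substrate CCF4 was then added for two hours at room temperature before fluorescence reading.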

[4] = target: Peroxisome proliferator-activated receptor gamma (Homo sapiens) (UniProt P37231); experiment: qHTS assay for small molecule antagonists of peroxisome proliferator-activated receptor gamma signaling (AID 588537; active = well fitted inhibition curve with a large enough effect in the signal ratio, with a control signal flat, not every such curve was filed as active; the % refers to the signal ratio;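 also: reporter cells co-stimulated with 50 nM rosiglitazone agonist during compound treatment; % of control where 0% means no effect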); details: HEK293 PPARg-UAS-bla, beta-lactamase ratio, antagonist mode; series mostly up to 76.8 µM
In short: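 PPARγ-UAS-bla HEK293 cells (3000/well) in 1% charcoal/dextran-stripped FBS are treated with compound, then stimulated with 50 nM rosiglitazone for 16 h at 37 °C. Read-out is CCF4 β-lactamase fluorescence after 2 h at RT. IC50 comes from Hill fits normalised to rosiglitazone and DMSO.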

[5] = qHTS assay for small molecule agonists of retinoid X receptor alpha signaling (AID 588544; calls by dose curve;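 as to activation: 0% = DMSO basal wells and 100% = reference agonist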); details: HEK293T RXRa-UAS-bla, beta-lactamase reporter, 18 h; 530 nm emission
[6] = target: Retinoic acid receptor RXR-alpha (Homo sapiens) (UniProt P19793); experiment: as above; details: HEK293T RXRa-UAS-bla, beta-lactamase reporter, 18 h; series mostly up to 76.7 µM
[7] = target: Thyroid hormone receptor beta (Homo sapiens) (UniProt P10828); experiment: qHTS assay for small molecule agonists of thyroid hormone receptor beta signaling (AID 588545; calls by dose curve;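 also: 0% = DMSO only and 100% = 10 nM T3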); details: TR-UAS-bla GripTite HEK 293, beta-lactamase ratio, agonist mode, 18 h; series mostly up to 76.7 µM
In short: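 Beta-lactamase reporter activity under TR response element control is measured in HEK 293 cells after 18 hrs compound exposure. Signal is ratiometric CCF4 fluorescence, 460/530 nm.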

[8] = qHTS assay for small molecule antagonists of retinoid X receptor alpha signaling (AID 588546; active = well fitted inhibition curve with a large enough effect in the signal ratio, with a control signal flat, not every such curve was filed as active; the % refers to the signal ratio;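 also: cells stimulated with 9-cis-retinoic acid as agonist; % is scaled to controls: 0 for no effect and ±100 for the full control effect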); details: HEK293T RXRa-UAS-bla, beta-lactamase ratio, antagonist mode; measured here: W530 green channel, cytotoxicity proxy
In short: (§1)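 Beta-lactamase reporter inhibition, read as CCF4 fluorescence ratio (ex 405, em 460/530 nm) after 2 h at RT. HEK293T UAS-bla cells, 2500/well, were stimulated with 9-cis-RA at 500 or 100 nM final alongside test compound for 18 h at 37 C.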

[9] = target: Retinoic acid receptor RXR-alpha (Homo sapiens) (UniProt P19793); experiment: as above; details: HEK293T RXRa-UAS-bla, beta-lactamase ratio, antagonist mode
In short: as §1

[10] = target: Thyroid hormone receptor beta (Homo sapiens) (UniProt P10828); experiment: qHTS assay for small molecule antagonists of thyroid hormone receptor beta signaling (AID 588547; active = well fitted inhibition curve with a large enough effect in the signal ratio, with a control signal flat, not every such curve was filed as active; the % refers to the signal ratio;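 also: cells stimulated with 0.4 nM T3 agonist during compound exposure; % is scaled to controls: 0 for no effect and ±100 for the full control effect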); details: TR-UAS-bla HEK293, beta-lactamase ratio, antagonist mode, 18 h
In short: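 TR-UAS-bla GripTite HEK293 cells in 2% charcoal/dextran FBS medium; compounds 0.59 nM to 92 uM with T3 at 0.4nM final, 18 h at 37 C. Beta-lactamase read by CCF4 fluorescence (460/530 nm); Hill fits gave IC50 and efficacy.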

[11] = qHTS assay for small molecule activators of the nuclear factor-kappa B (NF-kB) signaling pathway (AID 651749; active = well fitted activation curve with a large enough effect in the signal ratio; the % refers to the signal ratio; also: % of control where 0% means no effect); details: NF-kB-bla ME-180 cells, beta-lactamase FRET ratio, 16 h; activation: stronger effect = higher value
In short: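 NF-kB-bla ME-180 cells carrying a beta-lactamase reporter under an NF-kB response element, 2,000 cells/well, exposed to compound for 16 hr at 37C; FRET-based beta-lactamase fluorescence read-out of pathway activation.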

[12] = qHTS assay for environmental chemicals that activate the Aryl hydrocarbon Receptor (AhR) signaling pathway (AID 651777); details: 1A2-DRE human hepatoma cells, luciferase, 24 h; activation: stronger effect = higher value; also: % of control where 0% means no effect; nearly all actives have a fitted effect of over 15% in size
In short: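 1A2-DRE human hepatoma reporter line; 1,200 cells/well; cmpd or DMSO 24 h, 37 C/5% CO2; One-Glo 30 min RT; luciferase lum.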

[13] = target: Peroxisome proliferator-activated receptor alpha (Homo sapiens) (UniProt Q07869); experiment: qHTS assay for small molecule agonists of the peroxisome proliferator-activated receptor alpha (PPARalpha) signaling pathway (AID 651778); details: PathHunter PPARalpha complementation, chemiluminescence, 6 h; max response: stronger effect = higher value; also: % of control where 0% means no effect
In short: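 Enzyme-fragment complementation assay in which ligand-bound PPARalpha translocates and forms an active enzyme that generates chemiluminescence. Cells were plated overnight, exposed to compound for 6 hr at 37 C, and then given detection reagent for 60 min at room temperature.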

[14] = qHTS assay for small molecule agonists of the antioxidant response element (ARE) signaling pathway measured by Nrf2-dependant transcriptional activity (AID 720636; active = well fitted curve in the direction sought with a large enough effect in the repeat runs; an effect the other way counts as inactive or inconclusive;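 also: HepG2 cells with an ARE-driven luciferase reporter; % of control where 0% means no effect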); details: ARE-luc HepG2, Nrf2 luciferase reporter, 16 h; series mostly up to 92.4 µM
In short: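 Cells: ARE-luc HepG2 with Nrf2-responsive luciferase. Medium contained 1% dialyzed FBS. Compound exposure lasted 16 hr at 37 C and 5% CO2, followed by ONE-Glo luciferase detection.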

[15] = qHTS assay for small molecule agonists of the antioxidant response element (ARE) signaling pathway measured by Nrf2-dependant transcriptional activity - cell viability counter screen (AID 720653; active = well fitted curve in the direction sought with a large enough effect in the repeat runs; an effect the other way counts as inactive or inconclusive; also: % is scaled to controls: 0 for no effect and ±100 for the full control effect); details: ARE-bla HepG2 viability, CellTiter-Glo ATP luminescence, 16 h; max response: stronger effect = lower value
In short: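 ARE-bla HepG2 cells treated with compounds for 16 h at 37C; this counter screen measures viability as intracellular ATP by CellTiter-Glo luminescence after 30 min at room temperature.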

[16] = qHTS assay for cell viability of HEK293 cells (AID 743288); details: ATP luminescence (CellTiter-Glo), 18 h; max response: stronger effect = lower value; also: % is scaled to controls: 0 for no effect and ±100 for the full control effect; nearly all actives have a fitted effect of over 50% in size
In short: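 The Tox21 protocol used parental HEK293 cells treated for 18 h at 37 C with compounds delivered by pintool; ATP-coupled luminescence after 30 min at room temperature gave viability.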

[17] = qHTS assay for cell viability of the p53RE-bla HCT-116 cell line (AID 743292); details: p53RE-bla HCT-116 viability, ATP luminescence, 16 h; series mostly up to 95 µM; also: % is scaled to controls: 0 for no effect and ±100 for the full control effect; nearly all actives have a fitted effect of over 55% in size
In short: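 HCT-116 p53RE-bla cells seeded 4,000/well; 5 h at 37 C; compound (DMSO) added; 16 h at 37 C; CellTiter-Glo added, 30 min RT; luminescence read.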

[18] = target: Nuclear receptor subfamily 1 group I member 2 (Rattus norvegicus) (UniProt Q9R1A7); experiment: qHTS assay for small molecule activators of the rat pregnane X receptor (rPXR) signaling pathway (AID 651751; call rule not given here; also: 0% is about no effect); details: rPXR reporter cells, luciferase (One-Glo), 24 h
[19] = qHTS assay for small molecule activators of the human pregnane X receptor (PXR) signaling pathway (AID 720659; call rule not given here; also: 0% is about no effect); details: DPX-2 HepG2 CYP3A4-luciferase, 24 h; series mostly up to 92.3 µM
[20] = qHTS assay for small molecule activators of the p53 signaling pathway (AID 651743; active = well fitted activation curve with a large enough effect in the signal ratio, not every such curve was filed as active; the % refers to the signal ratio; also: % of control where 0% means no effect); details: HCT-116 p53RE-bla, beta-lactamase FRET ratio, 16 h; activation: stronger effect = higher value
In short: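 p53RE-bla HCT-116 cells carrying a beta-lactamase reporter under p53 response elements were exposed to compounds for 16 hours at 37 C. Reporter activity read as fluorescence after 2 hours at room temperature with LiveBLAzer B/G FRET substrate.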

Chain of Glucocorticoid receptor (Homo sapiens) (P04150 whole entry, looked up): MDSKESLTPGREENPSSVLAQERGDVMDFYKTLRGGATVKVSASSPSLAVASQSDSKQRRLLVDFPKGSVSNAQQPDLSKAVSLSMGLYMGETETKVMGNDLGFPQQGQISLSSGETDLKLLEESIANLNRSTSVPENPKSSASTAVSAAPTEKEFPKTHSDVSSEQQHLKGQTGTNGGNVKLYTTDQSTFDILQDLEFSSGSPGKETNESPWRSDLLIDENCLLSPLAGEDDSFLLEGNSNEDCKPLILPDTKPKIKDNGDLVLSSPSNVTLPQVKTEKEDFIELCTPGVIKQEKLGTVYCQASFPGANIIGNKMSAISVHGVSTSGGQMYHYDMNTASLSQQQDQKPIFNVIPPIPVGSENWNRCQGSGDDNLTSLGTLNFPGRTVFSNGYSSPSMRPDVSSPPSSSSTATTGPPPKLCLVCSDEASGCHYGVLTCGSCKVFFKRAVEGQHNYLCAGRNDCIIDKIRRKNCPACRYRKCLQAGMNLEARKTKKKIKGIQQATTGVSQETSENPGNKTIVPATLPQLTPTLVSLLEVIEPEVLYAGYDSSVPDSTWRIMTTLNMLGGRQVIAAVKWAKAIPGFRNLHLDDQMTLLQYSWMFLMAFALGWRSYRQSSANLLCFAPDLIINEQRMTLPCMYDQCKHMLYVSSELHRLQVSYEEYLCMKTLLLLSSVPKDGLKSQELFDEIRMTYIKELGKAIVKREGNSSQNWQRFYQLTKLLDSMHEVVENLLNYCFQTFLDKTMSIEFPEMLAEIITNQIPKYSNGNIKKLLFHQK
Chain of Peroxisome proliferator-activated receptor alpha (Homo sapiens) (Q07869 whole entry, looked up, the tested form may be a part): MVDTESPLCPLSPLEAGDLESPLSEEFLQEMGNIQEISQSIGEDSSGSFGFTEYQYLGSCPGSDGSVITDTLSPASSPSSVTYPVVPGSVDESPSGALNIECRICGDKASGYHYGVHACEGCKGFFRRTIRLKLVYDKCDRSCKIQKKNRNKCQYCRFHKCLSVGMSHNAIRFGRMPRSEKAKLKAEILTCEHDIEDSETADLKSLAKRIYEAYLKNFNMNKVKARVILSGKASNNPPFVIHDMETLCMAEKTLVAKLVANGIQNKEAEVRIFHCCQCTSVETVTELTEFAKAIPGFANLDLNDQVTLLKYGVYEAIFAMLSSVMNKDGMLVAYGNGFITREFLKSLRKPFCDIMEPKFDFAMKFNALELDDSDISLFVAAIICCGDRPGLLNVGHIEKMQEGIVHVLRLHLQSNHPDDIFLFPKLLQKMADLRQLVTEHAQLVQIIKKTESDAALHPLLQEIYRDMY
Chain of Peroxisome proliferator-activated receptor gamma (Homo sapiens) (P37231 whole entry, looked up): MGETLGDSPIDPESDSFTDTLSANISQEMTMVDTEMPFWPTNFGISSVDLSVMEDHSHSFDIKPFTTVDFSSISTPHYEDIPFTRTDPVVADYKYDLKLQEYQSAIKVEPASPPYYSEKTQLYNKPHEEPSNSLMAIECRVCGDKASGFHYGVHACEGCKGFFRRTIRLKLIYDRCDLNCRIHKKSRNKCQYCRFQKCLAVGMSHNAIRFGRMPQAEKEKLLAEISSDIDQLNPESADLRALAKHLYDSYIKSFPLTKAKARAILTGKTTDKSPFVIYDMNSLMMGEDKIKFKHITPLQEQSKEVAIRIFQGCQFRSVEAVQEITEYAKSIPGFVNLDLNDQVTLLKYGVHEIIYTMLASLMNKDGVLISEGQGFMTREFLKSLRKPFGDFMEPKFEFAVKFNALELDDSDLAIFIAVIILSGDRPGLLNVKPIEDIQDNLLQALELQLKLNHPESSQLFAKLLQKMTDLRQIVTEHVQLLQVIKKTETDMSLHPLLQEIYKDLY
Chain of Nuclear receptor subfamily 1 group I member 2 (Rattus norvegicus) (Q9R1A7 whole entry, looked up): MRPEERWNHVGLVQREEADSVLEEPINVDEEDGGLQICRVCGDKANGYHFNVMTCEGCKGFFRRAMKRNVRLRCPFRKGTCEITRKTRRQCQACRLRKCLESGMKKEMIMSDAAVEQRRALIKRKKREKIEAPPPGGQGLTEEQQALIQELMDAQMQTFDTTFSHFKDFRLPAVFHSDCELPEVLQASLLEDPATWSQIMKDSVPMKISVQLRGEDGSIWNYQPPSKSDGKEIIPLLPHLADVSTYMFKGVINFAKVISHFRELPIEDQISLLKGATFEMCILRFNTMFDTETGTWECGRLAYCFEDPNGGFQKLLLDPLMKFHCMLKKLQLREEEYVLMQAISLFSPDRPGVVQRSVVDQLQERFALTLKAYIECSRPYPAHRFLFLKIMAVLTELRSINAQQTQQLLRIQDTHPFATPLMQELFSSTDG
Chain of Retinoic acid receptor RXR-alpha (Homo sapiens) (P19793 whole entry, looked up): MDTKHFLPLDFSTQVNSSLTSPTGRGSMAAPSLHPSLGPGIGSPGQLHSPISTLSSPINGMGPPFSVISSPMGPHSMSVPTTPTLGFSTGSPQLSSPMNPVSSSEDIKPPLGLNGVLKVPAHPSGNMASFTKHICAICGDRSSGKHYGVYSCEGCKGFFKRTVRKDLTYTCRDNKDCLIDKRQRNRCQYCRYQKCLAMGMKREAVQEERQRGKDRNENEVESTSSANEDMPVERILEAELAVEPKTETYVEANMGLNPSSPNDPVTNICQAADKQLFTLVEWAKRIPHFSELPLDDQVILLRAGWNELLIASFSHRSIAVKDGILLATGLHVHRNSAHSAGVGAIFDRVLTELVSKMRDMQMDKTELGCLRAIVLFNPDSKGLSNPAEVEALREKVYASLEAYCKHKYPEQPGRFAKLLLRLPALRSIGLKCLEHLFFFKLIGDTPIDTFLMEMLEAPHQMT
Chain of Thyroid hormone receptor beta (Homo sapiens) (P10828 whole entry, looked up): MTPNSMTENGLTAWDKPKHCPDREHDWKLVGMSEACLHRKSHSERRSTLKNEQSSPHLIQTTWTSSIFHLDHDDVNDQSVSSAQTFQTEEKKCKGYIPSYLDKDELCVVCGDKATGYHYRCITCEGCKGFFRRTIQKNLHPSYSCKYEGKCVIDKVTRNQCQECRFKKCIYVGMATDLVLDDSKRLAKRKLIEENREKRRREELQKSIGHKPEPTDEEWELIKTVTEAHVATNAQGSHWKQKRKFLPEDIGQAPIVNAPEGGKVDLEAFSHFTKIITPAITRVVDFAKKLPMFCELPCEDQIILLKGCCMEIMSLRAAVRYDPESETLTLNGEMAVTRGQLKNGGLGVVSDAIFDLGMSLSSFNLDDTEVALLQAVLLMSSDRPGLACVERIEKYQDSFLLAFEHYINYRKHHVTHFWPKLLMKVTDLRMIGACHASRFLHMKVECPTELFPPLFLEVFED

For `Cl[Si](Cl)(Cl)c1ccccc1`, the activation [1] was 5.43% (inactive), the max response [2] was 13.6% and the outcome [3] was “inactive”. For the same compound, the Potency [4] was “inactive”, the max response [5] was -15.8% and the Potency [6] was “inactive”. The Potency [7] was “inactive”, the max response [8] was -7.94% and the max response [9] was -5.52% (inactive). For the same compound, the activity change % (negative = inhibition) [10] was -0.0742% (inactive), the activation [11] was -0.0547% (inactive) and the activation [12] was -0.059% (inactive). For the same compound, the max response [13] was -2.31% (inactive), the Potency [14] was “inactive” and the max response [15] was -8.94% (inactive). For the same compound, the max response [16] was -13.3% (inactive), the Potency [17] was “inactive” and the max response [18] was 1.77% (inactive). For the same compound, the outcome [19] was “inactive”.
For `Cc1ccc(Cl)cc1Cl`, the activation [1] was -2.65% (inactive), the Potency [7] was “inactive” and the max response [8] was -6.55%. For the same compound, the max response [9] was -30.4% (inactive), the activity change % (negative = inhibition) [10] was -1.13% (inactive) and the activation [20] was 1.63% (inactive). The activation [11] was -1.58% (inactive), the activation [12] was 1.78% (inactive) and the max response [13] was -0.243% (inactive). The Potency [14] was “inactive”, the max response [15] was 7.57% (inactive) and the max response [16] was -8.46% (inactive). For the same compound, the Potency [17] was “inactive”, the max response [18] was 1.69% (inactive) and the outcome [19] was “inactive”.
For `OCCC(F)(F)C(F)(F)C(F)(F)C(F)(F)C(F)(F)C(F)(F)C(F)(F)C(F)(F)F`, the max response [2] was -9.21%, the max response [5] was -23.4% and the Potency [6] was “inactive”. For the same compound, the Potency [7] was “inactive”, the max response [8] was -18.9% and the max response [9] was -9.11% (inactive). The activation [20] was 2.93% (inactive), the activation [11] was 1.52% (inactive) and the activation [12] was 0.162% (inactive). For the same compound, the max response [13] was 0.874% (inactive), the max response [15] was -8.07% (inactive) and the max response [16] was -9.6% (inactive). The Potency [17] was “inactive” and the max response [18] was -1.29% (inactive).
In the case of `CCOC(=O)COc1cc(-n2ncc(C(F)(F)F)c(C)c2=O)c(F)cc1Cl`, the activation [1] is reported as 13.3% (inactive), the max response [2] is reported as -4.58% and the outcome [3] is reported as “inactive”. The Potency [4] was “inactive”, the max response [5] was 9.89% and the Potency [6] was “inactive”. The Potency [7] was “inactive”, the activity change % (negative = inhibition) [10] was -20.3% (inactive) and the activation [20] was 2.36% (inactive). The activation [12] was -2.83% (inactive), the max response [13] was -2.22% (inactive) and the Potency [14] was “inactive”. For the same compound, the max response [15] was 9.1% (inactive), the max response [16] was 2.7% (inactive) and the max response [18] was -8.22% (inactive). The outcome [19] was “inactive”.
